Data as given in PubChem BioAssay (NCATS).
Records with an inconclusive call do not appear. Activity calls are given as the source filed them. Calls come from the whole dose curve; as a rule, active = well fitted activation curve with a large enough effect; inconclusive = small, poorly fitted or top-dose-only effect; inactive = no such curve, though single readings can be large or run the other way.

The molecules below were run against Cellular tumor antigen p53 (Homo sapiens) (UniProt P04637) (assay: Primary qHTS for small molecule compounds that upregulate eGFP-tagged delta133p53alpha (in N-terminal) cells. (AID 2060322;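 note: cells pre-induced with doxycycline then dosed without doxycycline; series mostly up to about 56 µM; 0% = DMSO vehicle and 100% = reference activator; nearly all actives have a fitted effect of over 75% in size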)). Settings: NCI-H358 eGFP-delta133p53alpha fluorescence, 24 h; activation: hits give high values.
Method in brief: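 NCI-H358 cells pre-induced 24 h with 10 ng/ml doxycycline for eGFP-delta133p53alpha, plated dox-free and exposed 24 h at 37C to titrated compounds. Fixed, Hoechst-stained; gated GFP peak intensity by laser scanning cytometry, normalized to DMSO (0%) and 57.5 uM 5-azacytidine (100%).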

Chain of Cellular tumor antigen p53 (Homo sapiens) (P04637 whole entry, looked up): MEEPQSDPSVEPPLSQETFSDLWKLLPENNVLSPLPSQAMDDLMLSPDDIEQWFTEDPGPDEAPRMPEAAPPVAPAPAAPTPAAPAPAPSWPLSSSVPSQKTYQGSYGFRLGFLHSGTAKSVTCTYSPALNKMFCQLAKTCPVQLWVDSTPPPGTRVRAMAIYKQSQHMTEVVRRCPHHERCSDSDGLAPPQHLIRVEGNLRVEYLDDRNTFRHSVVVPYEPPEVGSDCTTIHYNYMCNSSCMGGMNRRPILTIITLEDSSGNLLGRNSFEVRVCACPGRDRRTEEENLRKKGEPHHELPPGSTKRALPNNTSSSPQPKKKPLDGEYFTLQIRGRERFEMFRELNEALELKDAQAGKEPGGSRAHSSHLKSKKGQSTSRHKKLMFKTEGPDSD

Structure (SMILES)	activation
CC(=O)CC/C=C(\C)CC/C=C(\C)CC/C=C(\C)CCC=C(C)C	-15.3% (inactive)
O=C1c2ccccc2C(=O)C1c1ccc(Br)cc1	-22% (inactive)
N[C@@H](CSSC[C@H](N)C(=O)O)C(=O)O	24.3% (inactive)
Clc1ccc2c(c1)Nc1ccccc1S2	20.9% (inactive)
CC(=Cc1ccccc1)C=C1SC(=S)N(CC(=O)O)C1=O	-1.94% (inactive)
OC[C@H]1O[C@@H](Oc2ccc(O)cc2)[C@H](O)[C@@H](O)[C@H]1O	-6.58% (inactive)
CCN1CCCC1CN (stereo unspecified)	3.35% (inactive)
CC[N+](CC)(CC(=O)Nc1c(C)cccc1C)Cc1ccccc1	-10.9% (inactive)
O=C(O)P(=O)(O)O	-13% (inactive)
CC(C)NCCCC1(C(N)=O)c2ccccc2-c2ccccc21	4.18% (inactive)
Cn1cc[nH]c1=S	-1.69% (inactive)
CN[C@H]1[C@@H](O)[C@@H]2O[C@@H]3O[C@H](C)CC(=O)[C@]3(O)O[C@@H]2[C@@H](NC)[C@H]1O	-7.34% (inactive)
CCc1cc(Cl)c(OC)c(C(=O)NC[C@@H]2CCCN2CC)c1O	13.4% (inactive)
COc1cccc2c1C(=O)c1c(O)c3c(c(O)c1C2=O)C[C@@](O)(C(=O)CO)C[C@H]3O[C@H]1C[C@H](N)[C@H](O)[C@H](C)O1	-35.6% (inactive)
CCCCCCCCCCCCCCC[C@H](O)[C@@H](N)CO	18.4% (inactive)
O=C(Nc1ccc([N+](=O)[O-])cc1)Nc1ccc([N+](=O)[O-])cc1	-25.9% (inactive)
